# Screens as filed in PubChem.
# This is a sample that favours compounds with a hit; in the whole collection about 2.4% have one here.
# D2 PAM-1: positive allosteric modulators of human D2 dopamine receptor; P14416; DiscoveRx D2 beta-arrestin cells, luminescence, 90 min; 100% = 57 uM dopamine signal; potentiation, % (no concentration beside the values); actives 0.23% (n = 360,000); in the data active means potentiation above about 50%; inconclusive means mostly about 30% to 49%
# Target sequence (P14416 whole entry, looked up): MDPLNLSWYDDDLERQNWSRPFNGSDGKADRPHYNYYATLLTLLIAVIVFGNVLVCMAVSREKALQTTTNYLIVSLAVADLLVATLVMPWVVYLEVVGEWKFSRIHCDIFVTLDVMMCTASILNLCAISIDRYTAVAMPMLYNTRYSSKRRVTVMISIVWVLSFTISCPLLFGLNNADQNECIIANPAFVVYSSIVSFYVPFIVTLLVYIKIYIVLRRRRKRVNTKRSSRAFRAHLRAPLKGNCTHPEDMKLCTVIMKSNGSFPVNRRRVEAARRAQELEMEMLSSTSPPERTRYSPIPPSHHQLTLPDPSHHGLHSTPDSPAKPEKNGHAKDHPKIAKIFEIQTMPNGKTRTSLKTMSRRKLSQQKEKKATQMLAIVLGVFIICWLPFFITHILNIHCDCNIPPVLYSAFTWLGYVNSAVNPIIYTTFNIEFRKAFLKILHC
#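 D2 cells co-treated with compound plus 50 nM dopamine (EC20) for 90 min at 37 deg C to detect potentiation. Beta-arrestin recruitment was read as enzyme-fragment luminescence after 1 h at ambient temperature. Full response was set by 57 uM dopamine.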
# D2 antag: antagonizes the human D2 dopamine receptor | HEK293 TREx D2 cells, calcium flux, dopamine EC80 | inhibition, % at 10 µM | actives 2% (n = 340,000) | P14416; in the data active means inhibition above about 30%; inactive means below that, where a call was filed; further: 0% is about no effect
#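 Tetracycline-induced HEK293 T-REx cells expressing D2 force-coupled to calcium signalling were dye-loaded, exposed to compound for 180 s, then challenged with an EC80 of dopamine; calcium flux was followed kinetically for a further 180 s.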
# D2 PAM-2: positive allosteric modulators of human D2 dopamine receptor | HEK293 T-REx D2, calcium flux, EC20 dopamine potentiation | P14416 | potentiation, % at 10 µM | actives 0.34% (n = 340,000);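 active means potentiation over 3 SD above the plate norm, cut at about 30% in these data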; further: 0% is about no effect
#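 Primary screen. Calcium kinetics in induced HEK293 T-REx D2 cells: compound pre-addition 180 s, EC20 dopamine, 180 s more.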
# D2 ag-1: D2 dopamine receptor (human) agonism; P14416; HEK293 T-REx D2 cells, calcium flux agonist mode; activation, % at 2 µM; actives 0.53% (n = 340,000);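 active means activation over 3 SD above normal in the single-dose calcium agonist read, cut at about 30% in these data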; further: 0% is about no effect
#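 In this primary screen, compounds producing a positive calcium signal within 180 s of addition to tetracycline-induced, force-coupled HEK293 Trex D2 cells are flagged; cells are dye-loaded with a no-wash calcium kit beforehand.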
# D2 ag-2: activates the human D2 dopamine receptor. P14416. DiscoveRx PathHunter D2 beta-arrestin, luminescence, 90 min; 100% = 57 uM dopamine signal. activation, % (test concentration not listed). actives 0.084% (n = 360,000); in the data active means activation above about 40%; inconclusive means between about 15% and that limit
#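 DiscoveRx PathHunter D2 beta-arrestin cells (2,100/well) attached overnight, then compound-stimulated 90 min at 37 C in HBSS/10 mM HEPES/0.1% Tween-20 buffer; beta-galactosidase complementation read by luminescence after 1 h at ambient temperature. Dopamine 57 uM final (EC100) as control.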
# Active calls of the source: *; ? = inconclusive; . = no result given.
SMILES,D2 PAM-1,D2 antag,D2 PAM-2,D2 ag-1,D2 ag-2
CCOC(=O)C1CCN(C(=O)Nc2ccc3oc(C)nc3c2)CC1,-3,.,.,.,-2
C=CC[C@@H]1C=C[C@H](O/N=C/[C@@H](NS(=O)(=O)c2ccc(C)cc2)[C@H](C)/C=C/CC(=O)OC)[C@@H](CO)O1,.,31*,3,-1,.
Cc1ccc(N2CC(C(=O)Nc3ccc4c(c3)OCO4)CC2=O)cc1 (configuration not stated),3,-6,-8,-1,-3
CCn1c(Cc2ccccc2)nnc1SCC(=O)Nc1ccc(N2CCOCC2)c(Cl)c1,-4,39*,13,0,-1
Cc1nonc1OCCN1CCN(c2ccccc2[N+](=O)[O-])CC1,-16,53*,-40,16,2
CC12C(=O)N(c3ccccc3C(=O)O)C(=O)C1C1C=CC2C1 (configuration not stated),11,36*,-8,4,-1
N#CC1(c2ccccc2)CCC(NCCc2ccccc2)CC1 (configuration not stated),-20,46*,-24,3,0
COCCCNc1nc(N)c([N+](=O)[O-])c(NC2CCCCC2)n1,-4,30*,20,4,0
Cc1oc(-c2ccc(F)cc2F)nc1CN1CCN(C(=O)c2ccco2)CC1,-11,.,.,.,0
Cc1cccc(OCC(=O)Nc2ccc(Cl)c(-c3nc4ncccc4o3)c2)c1C,.,.,12,1,.
O=C(NCc1ccccc1)NC1COc2ccccc2C1 (configuration not stated),.,.,-10,0,.
CN1/C(=C\C=C2/C(=O)Oc3ccccc3C2=O)C(C)(C)c2ccccc21,3,68*,-12,125*,-2
Cc1oc2ccc(O)cc2c1C(=O)c1ccc(Cl)cc1,-12,8,-3,0,2
CCOC(=O)c1c(NC(C)=O)sc2c1CCN(Cc1ccccc1)C2,-8,-2,-19,25,-3
Cc1ccc(C)c(OCCN2C(=O)NC3(CCc4ccccc4C3)C2=O)c1 (configuration not stated),-27,33*,-3,1,-4
O=C(NCCC(=O)N(Cc1ccco1)Cc1cccs1)c1ccc(Br)cc1,-5,41*,-18,-3,-3
CSCCC(NC(=O)c1ccc(Cl)cc1)C(=O)OCC(C)=O (configuration not stated),-6,32*,-4,1,-6
C=CCn1c(SCc2cc(=O)n3ccsc3n2)nc2sc(C)c(C)c2c1=O,-10,-2,36*,0,2
O=C(Cn1ccn(-c2ccc(F)cc2)c(=O)c1=O)NCCc1ccccc1,.,.,4,0,.
Cc1ccc(S(=O)(=O)CCC(=O)OCC(=O)NNC(=O)c2ccc([N+](=O)[O-])cc2)cc1,-6,12,2,1,-3
CCN(Cc1nc(-c2ccc(OC)c(OC)c2)no1)S(=O)(=O)c1ccc(OC)cc1,.,.,5,2,.
Nc1ccc(C2=Nc3cccc4cccc(c34)N2)cc1,4,9,-4,-1,?
O=C1C2CCCCN2C(=O)N1CCN1CCN(c2cccc(Cl)c2)CC1 (configuration not stated),-10,.,.,.,2
Cc1cc(NC(=O)CSc2nc(=O)n3cc(Cl)ccc3n2)no1,-3,.,.,.,-1
Cc1ccc(N2CC(NC(=O)Cc3cccs3)CC2=O)cc1C (configuration not stated),.,.,0,1,.
SMILES,D2 PAM-1,D2 antag,D2 PAM-2,D2 ag-1,D2 ag-2
COC(=O)CC(NC(=O)c1ccco1)c1cccc2ccccc12 (configuration not stated),-10,8,10,0,-1
COc1ccc(NC(=O)CN(C)C(=O)c2cc(S(=O)(=O)N(C)C)ccc2N2CCCC2)cc1,3,38*,8,1,0
COc1ccccc1NC(=O)c1ccc2c(c1)nnn2C,-2,71*,3,0,-6
c1ccc2c(C3OCC4(CCCC4)CO3)cccc2c1,-8,.,.,.,1
COc1cccc(N2CCN(c3c4c(nc5nncn35)CCC4)CC2)c1,.,.,10,1,.
O=C(CN1CCN(c2ccccn2)CC1)NCCc1ccccc1,-4,-7,-6,5,5
CCc1nnc(NC(=O)COc2ccc3c(c2)OCO3)s1,-1,12,30*,0,3
COc1ccc2sc(N(CCN(C)C)C(=O)/C=C/c3cccs3)nc2c1,-17,36*,-23,0,3
CN(C)c1ccc(NC(=O)c2cccc(N3C(=O)C4C5C=CC(C5)C4C3=O)c2)cc1 (configuration not stated),4,36*,18,1,1
COCCN1CSC(=S)N(Cc2ccco2)C1,-9,-7,-6,0,-1
N#Cc1ccccc1COC(=O)c1ccc2c(c1)OCCO2,-21,31*,-4,0,4
COc1ccc(NC(=O)c2cc(S(=O)(=O)N3CCCCCC3)cn2C)c(OC)c1,.,.,5,-1,.
Clc1ccccc1OCCCCN1CCCCC1,-5,77*,-28,1,-5
CCC1CCCCN1CCCNC(=O)CSc1nc2nc(C)c(Cc3ccccc3)c(C)n2n1 (configuration not stated),-10,-24,8,1,-2
Clc1ccc(Cl)c(OCCCCN2CCCCC2)c1,-15,86*,-31,-2,-3
Cc1cccc(C)c1C(OCCN(C)C)C1CCCCC1 (configuration not stated),-35,89*,-20,1,-2
O=[N+]([O-])c1cccc(CN2CCC(Cc3ccccc3)CC2)c1,-34,21,-11,0,-1
Oc1sc(C=Nc2ccccc2)c2ccccc12,24,-11,-2,36*,6
C=CCNC(=O)c1cc(Cl)ccc1[N+](=O)[O-],-32,-3,-4,1,-1
CCc1nn2c(=O)cc(COC(=O)c3ccccc3NC(=O)c3ccc(C(C)(C)C)cc3)nc2s1,.,.,3,0,.
COc1ccc2c(c1)CCC1C2=NN(/C(C)=C\C(C)=O)C1c1ccc(F)cc1 (configuration not stated),8,-3,-2,1,?
CCCCN(CCCNC(=O)c1cc(Nc2ccc(OC)c(OC)c2)nc2ccccc12)Cc1ccccc1,.,.,-9,0,.
COc1ccccc1NC(=O)N1CCCC1,-5,33*,2,0,0
CCCCn1cc(S(=O)(=O)c2ccc(OC)cc2)c(=O)c2cc(CC)ccc21,.,.,-4,-1,.
